Measurements taken from PubChem BioAssay AID1159580 (chemical genetic matrix, 2015).
In all, about 5,500 compounds went through this assay and about 2,000 (36%) were called active. About 18% were inconclusive and are not listed. No stated cut-off is given here; in the data, active means normalized growth mostly below about 0.91 (no sharp cut-off); inconclusive means no clear call, values can overlap the other calls; inactive means mostly above about 0.92. This is one part of the list.

Assay: chemical genetic growth profiling, strain panel (AID 1159580);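 further: tested at 20 µM; growth read once vehicle control cultures reached saturation at 30 °C; 1 = growth at the plate median or of vehicle wells; lower values mean less growth of the strain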
Conditions: S. cerevisiae deletion strains, growth OD

Measured: normalized growth

COc1cc(C(=O)O)c2c(c1C)OC(=O)c1c(C)cc(O)c(C=O)c1O2
active: locus YIL125W, strain kgd1, active compounds read low 0.927 | locus YKL068W, active compounds read low 0.928 | locus YKL085W, strain MDH1 (second series), active compounds read low 0.911 | locus YKL085W, strain MDH1, active compounds read low 0.911 | locus YNL271C, strain bni1, active compounds read low 0.917 | locus YNL298W, strain CLA4, active compounds read low 0.898
inactive: locus YBR021W, strain FUR4, active compounds read low 0.989 | locus YBR229C, strain ROT2, active compounds read low 0.997 | locus YCL029C, strain bik1, active compounds read low 1 | locus YDL035C, strain GPR1, active compounds read low 0.977 | locus YDL074C, strain BRE1, active compounds read low 0.943 | locus YDL101C, strain DUN1, active compounds read low 1 | locus YDL134C, strain PPH21, active compounds read low 0.986 | locus YDL185W, strain tfp1, active compounds read low 0.93 | locus YDL192W, strain arf1, active compounds read low 0.991 | locus YDR101C, strain arx1, active compounds read low 1.01 | locus YDR150W, strain NUM1, active compounds read low 0.997 | locus YDR162C, strain NBP2, active compounds read low 0.969 | locus YDR318W, strain mcm21, active compounds read low 1.01 | locus YDR388W, active compounds read low 0.986 | locus YDR502C, strain sam2, active compounds read low 1 | locus YEL061C, strain CIN8, active compounds read low 0.993 | locus YER110C, active compounds read low 0.969 | locus YER155C, strain BEM2, active compounds read low 1.02 | locus YER167W, strain BCK2, active compounds read low 1.01 | locus YGL078C, strain dbp3, active compounds read low 0.954 | locus YGL086W, strain mad1, active compounds read low 0.986 | locus YGL248W, strain PDE1, active compounds read low 1.01 | locus YGR135W, strain pre9, active compounds read low 0.988 | locus YGR252W, strain gcn5, active compounds read low 1.05 | locus YHR079C, strain IRE1 (second series), active compounds read low 0.988 | locus YHR094C, strain hxt1, active compounds read low 0.989 | locus YHR129C, strain ARP1, active compounds read low 1 | locus YHR200W, strain rpn10, active compounds read low 0.994 | locus YIL066C, strain RNR3, active compounds read low 0.998 | locus YIL073C, strain SPO22, active compounds read low 0.948 | locus YIR030C, strain dcg1, active compounds read low 0.983 | locus YJL095W, strain BCK1, active compounds read low 0.998 | locus YJL134W, strain LCB3, active compounds read low 0.996 | locus YJL168C, strain set2, active compounds read low 0.972 | locus YJL187C, strain SWE1 (second series), active compounds read low 0.969 | locus YKL009W, strain mrt4, active compounds read low 0.974 | locus YKR001C, strain vps1, active compounds read low 0.971 | locus YLR039C, strain RIC1, active compounds read low 0.929 | locus YLR058C, strain SHM2, active compounds read low 1.01 | locus YLR102C, strain apc9, active compounds read low 0.984 | locus YLR268W, strain sec22, active compounds read low 0.956 | locus YLR371W, strain rom2, active compounds read low 0.955 | locus YLR418C, strain cdc73, active compounds read low 0.939 | locus YML016C, strain PPZ1, active compounds read low 0.986 | locus YML032C, strain rad52, active compounds read low 0.996 | locus YML124C, strain tub3, active compounds read low 0.998 | locus YMR078C, strain ctf18, active compounds read low 0.975 | locus YMR223W, strain ubp8, active compounds read low 0.984 | locus YMR263W, strain SAP30, active compounds read low 0.991 | locus YMR307W, strain GAS1, active compounds read low 0.923 | locus YNL067W, strain RPL9B, active compounds read low 0.997 | locus YNL128W, strain TEP1, active compounds read low 0.955 | locus YNL233W, strain BNI4, active compounds read low 1.01 | locus YNL250W, strain rad50, active compounds read low 0.919 | locus YNL307C, strain MCK1, active compounds read low 0.989 | locus YNR052C, strain pop2, active compounds read low 0.978 | locus YOL012C, strain htz1 0.7 | locus YOL147C, strain pex11, active compounds read low 1.01 | locus YOR061W, strain CKA2, active compounds read low 0.999 | locus YOR069W, strain VPS5, active compounds read low 0.995 | locus YOR136W, strain idh2, active compounds read low 1.02 | locus YOR144C, strain elg1, active compounds read low 0.985 | locus YOR184W, strain ser1, active compounds read low 0.975 | locus YOR316C, strain cot1, active compounds read low 0.977 | locus YPL055C, strain LGE1, active compounds read low 0.973 | locus YPR119W, strain clb2, active compounds read low 0.977 | locus YPR141C, strain kar3, active compounds read low 0.942 | locus YPR163C, strain tif3, active compounds read low 0.985 | locus YPR167C, strain met16, active compounds read low 1.01 | strain wtn01, active compounds read low 0.987
